Source: the supplement of paper PMC8728848
Only a selection was taken, and the strongest signals are over-represented in it overall.

What was measured:
Assay in all cases: glycan array binding signal (z-score within array); higher = stronger binding
Conditions in all cases: glycan notation: IUPAC condensed, linker removed
Fuc(a1-2)Gal(b1-4)Glc = molecular target: Fuc(a1-2)Gal(b1-4)Glc
Method in brief: (§1)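 The binding signal is a Z-score computed within each array. Data were drawn from 3228 arrays in the Consortium for Functional Glycomics database, restricted to those with a known protein sequence. Scores were averaged over arrays of the same protein sequence at different concentrations or buffers, and over linkers, and negative values can be taken as non-binding.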

[1] = molecular target: Fuc(a1-2)Gal(b1-4)GlcNAc(b1-2)[Fuc(a1-2)Gal(b1-4)GlcNAc(b1-4)]Man(a1-3)[Fuc(a1-2)Gal(b1-4)GlcNAc(b1-2)Man(a1-6)]Man(b1-4)GlcNAc(b1-4)GlcNAc
Method in brief: as §1

[2] = molecular target: Fuc(a1-2)Gal(b1-4)GlcNAc(b1-6)GalNAc
Method in brief: as §1

[3] = molecular target: Fuc(a1-2)Gal(b1-4)[Fuc(a1-3)]GlcNAc(b1-2)[Fuc(a1-2)Gal(b1-4)[Fuc(a1-3)]GlcNAc(b1-4)]Man(a1-3)[Fuc(a1-2)Gal(b1-4)[Fuc(a1-3)]GlcNAc(b1-2)Man(a1-6)]Man(b1-4)GlcNAc(b1-4)GlcNAc
Method in brief: as §1

[4] = molecular target: Fuc(a1-2)[Gal(a1-3)]Gal(b1-4)GlcNAc
Method in brief: as §1

[5] = molecular target: Fuc(a1-2)[Gal(a1-3)]Gal(b1-4)GlcNAc(b1-2)Man
Method in brief: as §1

[6] = molecular target: Fuc(a1-2)[GalNAc(a1-3)]Gal(b1-3)GlcNAc
Method in brief: as §1

[7] = molecular target: Fuc(a1-2)[GalNAc(a1-3)]Gal(b1-4)GlcNAc(b1-2)Man(a1-3)[Fuc(a1-2)[GalNAc(a1-3)]Gal(b1-4)GlcNAc(b1-2)Man(a1-6)]Man(b1-4)GlcNAc(b1-4)[Fuc(a1-6)]GlcNAc
Method in brief: as §1

[8] = molecular target: Gal(a1-3)Gal(b1-3)GlcNAc(b1-6)GalNAc
Method in brief: as §1

[9] = molecular target: Gal(a1-3)Gal(b1-4)GlcNAc(b1-3)GalNAc
Method in brief: as §1

[10] = molecular target: Gal(b1-3)GlcNAc(b1-2)[Gal(b1-3)GlcNAc(b1-6)]Man(a1-6)[Gal(b1-3)GlcNAc(b1-2)Man(a1-3)]Man(b1-4)GlcNAc(b1-4)GlcNAc
Method in brief: as §1

[11] = molecular target: Gal(b1-3)[Fuc(a1-4)]GlcNAc(b1-6)GalNAc
Method in brief: as §1

Gal(b1-4)Glc6S = molecular target: Gal(b1-4)Glc6S
Method in brief: as §1

[12] = molecular target: Gal(b1-4)GlcNAc(b1-3)Gal(b1-3)GalNAc
Method in brief: as §1

[13] = molecular target: Gal(b1-4)GlcNAc(b1-3)Gal(b1-4)GlcNAc(b1-2)Man(a1-3)[Gal(b1-4)GlcNAc(b1-3)Gal(b1-4)GlcNAc(b1-2)Man(a1-6)]Man(b1-4)GlcNAc(b1-4)[Fuc(a1-6)]GlcNAc
Method in brief: as §1

[14] = molecular target: Gal(b1-4)GlcNAc(b1-3)Gal(b1-4)GlcNAc(b1-3)Gal(b1-4)GlcNAc(b1-3)Gal(b1-4)GlcNAc(b1-2)Man(a1-3)[Gal(b1-4)GlcNAc(b1-3)Gal(b1-4)GlcNAc(b1-3)Gal(b1-4)GlcNAc(b1-3)Gal(b1-4)GlcNAc(b1-2)Man(a1-6)]Man(b1-4)GlcNAc(b1-4)[Fuc(a1-6)]GlcNAc
Method in brief: as §1

[15] = molecular target: Gal(b1-4)GlcNAc(b1-6)[Gal(b1-4)GlcNAc(b1-3)]GalNAc
Method in brief: as §1

Gal3S(b1-4)Glc6S = molecular target: Gal3S(b1-4)Glc6S
Method in brief: as §1

Gal3S(b1-4)GlcNAc = molecular target: Gal3S(b1-4)GlcNAc
Method in brief: as §1

GalNAc(b1-4)Gal(b1-4)Glc = molecular target: GalNAc(b1-4)Gal(b1-4)Glc
Method in brief: as §1

[16] = molecular target: GalNAc(b1-4)GlcNAc(b1-2)Man(a1-3)[GalNAc(b1-4)GlcNAc(b1-2)Man(a1-6)]Man(b1-4)GlcNAc(b1-4)GlcNAc
Method in brief: as §1

[17] = molecular target: GlcNAc(a1-6)Gal(b1-4)GlcNAc
Method in brief: as §1

[18] = molecular target: GlcNAc(b1-3)Gal(b1-4)GlcNAc(b1-3)Gal(b1-4)GlcNAc(b1-2)Man(a1-3)[GlcNAc(b1-3)Gal(b1-4)GlcNAc(b1-3)Gal(b1-4)GlcNAc(b1-2)Man(a1-6)]Man(b1-4)GlcNAc(b1-4)[Fuc(a1-6)]GlcNAc
Method in brief: as §1

[19] = molecular target: GlcNAc(b1-3)Gal(b1-4)GlcNAc(b1-3)Gal(b1-4)GlcNAc(b1-3)Gal(b1-4)GlcNAc(b1-2)Man(a1-3)[GlcNAc(b1-3)Gal(b1-4)GlcNAc(b1-3)Gal(b1-4)GlcNAc(b1-3)Gal(b1-4)GlcNAc(b1-2)Man(a1-6)]Man(b1-4)GlcNAc(b1-4)[Fuc(a1-6)]GlcNAc
Method in brief: as §1

[20] = molecular target: Man(a1-2)Man(a1-2)Man(a1-6)[Man(a1-3)]Man
Method in brief: as §1

[21] = molecular target: Man(a1-3)[Man(a1-6)]Man(b1-4)GlcNAc(b1-4)[Fuc(a1-6)]GlcNAc
Method in brief: as §1

[22] = molecular target: Neu5Ac(a2-3)Gal(b1-3)GlcNAc(b1-3)GalNAc
Method in brief: as §1

[23] = molecular target: Neu5Ac(a2-3)Gal(b1-4)GlcNAc(b1-2)[Neu5Ac(a2-3)Gal(b1-4)GlcNAc(b1-6)]Man(a1-6)[Neu5Ac(a2-3)Gal(b1-4)GlcNAc(b1-2)Man(a1-3)][GlcNAc(b1-4)]Man(b1-4)GlcNAc(b1-4)GlcNAc
Method in brief: as §1

[24] = molecular target: Neu5Ac(a2-3)Gal(b1-4)GlcNAc(b1-3)Gal
Method in brief: as §1

[25] = molecular target: Neu5Ac(a2-3)Gal(b1-4)GlcNAc(b1-3)Gal(b1-4)GlcNAc(b1-3)GalNAc
Method in brief: as §1

[26] = molecular target: Neu5Ac(a2-3)Gal(b1-4)GlcNAc(b1-3)Gal(b1-4)[Fuc(a1-3)]GlcNAc
Method in brief: as §1

[27] = molecular target: Neu5Ac(a2-3)Gal(b1-4)GlcNAc(b1-6)[Neu5Ac(a2-3)Gal(b1-3)]GalNAc
Method in brief: as §1

[28] = molecular target: Neu5Ac(a2-3)Gal(b1-4)[Fuc(a1-3)]GlcNAc(b1-3)Gal(b1-4)GlcNAc
Method in brief: as §1

[29] = molecular target: Neu5Ac(a2-3)Gal(b1-4)[Fuc(a1-3)]GlcNAc(b1-3)GalNAc
Method in brief: as §1

[30] = molecular target: Neu5Ac(a2-3)Gal(b1-4)[Fuc(a1-3)]GlcNAc(b1-6)[Neu5Ac(a2-3)Gal(b1-3)]GalNAc
Method in brief: as §1

[31] = molecular target: Neu5Ac(a2-6)Gal(b1-4)GlcNAc(b1-2)Man(a1-3)[Man(a1-6)]Man(b1-4)GlcNAc(b1-4)GlcNAc
Method in brief: as §1

[32] = molecular target: Neu5Ac(a2-6)Gal(b1-4)GlcNAc(b1-2)Man(a1-3)[Neu5Ac(a2-6)Gal(b1-4)GlcNAc(b1-2)Man(a1-6)]Man(b1-4)GlcNAc(b1-4)GlcNAc
Method in brief: as §1

[33] = molecular target: Neu5Ac(a2-6)Gal(b1-4)GlcNAc(b1-2)Man(a1-3)[Neu5Ac(a2-6)Gal(b1-4)GlcNAc(b1-2)Man(a1-6)]Man(b1-4)GlcNAc(b1-4)[Fuc(a1-6)]GlcNAc
Method in brief: as §1

[34] = molecular target: Neu5Ac(a2-6)Gal(b1-4)GlcNAc(b1-3)Gal(b1-3)GlcNAc
Method in brief: as §1

[35] = molecular target: Neu5Ac(a2-6)Gal(b1-4)GlcNAc(b1-3)Gal(b1-4)GlcNAc(b1-3)Gal(b1-4)GlcNAc(b1-2)Man(a1-3)[Neu5Ac(a2-6)Gal(b1-4)GlcNAc(b1-3)Gal(b1-4)GlcNAc(b1-3)Gal(b1-4)GlcNAc(b1-2)Man(a1-6)]GalNAc
Method in brief: as §1

[36] = molecular target: Neu5Ac(a2-6)Gal(b1-4)GlcNAc(b1-3)Gal(b1-4)GlcNAc(b1-3)GalNAc
Method in brief: as §1

[37] = molecular target: Neu5Ac(a2-6)Gal(b1-4)GlcNAc(b1-3)[Neu5Ac(a2-6)Gal(b1-4)GlcNAc(b1-6)]GalNAc
Method in brief: as §1

[38] = molecular target: Neu5Ac(a2-8)Neu5Ac(a2-8)Neu5Ac(a2-3)[GalNAc(b1-4)]Gal(b1-4)Glc
Method in brief: as §1

[39] = molecular target: Neu5Gc(b2-6)Gal(b1-4)GlcNAc
Method in brief: as §1

B1: ERGIC1-EDTA (Homo sapiens), Q969X5 (protein)
chain: MKFLVNVALVFMVVYISYIYAAAHMHHHHHHDYDIPTTENLYFQGSEVVNELYVDDPDKDSGGKIDVSLNISLPNLHCELVGLDIQDEMGRHEVGHIDNSMKIPLNNGAGCRFEGQFSINKVPGNFHVSTHSATAQPQNPDMTHVIHKLSFGDTLQVQNIHGAFNALGGADRLTSNPLASHDYILKIVPTVYEDKSGKQRYSYQYTVANKEYVAYSHTGRIIPAIWFRYDLSPITVKYTE
Fuc(a1-2)Gal(b1-4)Glc
  glycan array binding signal (z-score): -1.4
[1]
  glycan array binding signal (z-score): 2.88
[2]
  glycan array binding signal (z-score): 1.3
[3]
  glycan array binding signal (z-score): 1.07
[4]
  glycan array binding signal (z-score): -0.089
[5]
  glycan array binding signal (z-score): 0.546
[6]
  glycan array binding signal (z-score): 0.499
[7]
  glycan array binding signal (z-score): 2.25
[8]
  glycan array binding signal (z-score): 0.056
[9]
  glycan array binding signal (z-score): -0.034
[10]
  glycan array binding signal (z-score): 3.15
[11]
  glycan array binding signal (z-score): -0.044
Gal(b1-4)Glc6S
  glycan array binding signal (z-score): -0.759
[12]
  glycan array binding signal (z-score): -1.26
[13]
  glycan array binding signal (z-score): 2.13
[14]
  glycan array binding signal (z-score): 2.23
[15]
  glycan array binding signal (z-score): -0.361
Gal3S(b1-4)Glc6S
  glycan array binding signal (z-score): 0.151
Gal3S(b1-4)GlcNAc
  glycan array binding signal (z-score): -0.117
GalNAc(b1-4)Gal(b1-4)Glc
  glycan array binding signal (z-score): -0.531
[16]
  glycan array binding signal (z-score): 0.638
[17]
  glycan array binding signal (z-score): -0.295
[18]
  glycan array binding signal (z-score): 0.799
[19]
  glycan array binding signal (z-score): 2.52
[20]
  glycan array binding signal (z-score): -0.459
[21]
  glycan array binding signal (z-score): 2.1
[22]
  glycan array binding signal (z-score): 0.617
[23]
  glycan array binding signal (z-score): -0.63
[24]
  glycan array binding signal (z-score): -0.734
[25]
  glycan array binding signal (z-score): -0.406
[26]
  glycan array binding signal (z-score): -0.82
[27]
  glycan array binding signal (z-score): -0.285
[28]
  glycan array binding signal (z-score): 2.27
[29]
  glycan array binding signal (z-score): 3
[30]
  glycan array binding signal (z-score): 1.03
[31]
  glycan array binding signal (z-score): 1.69
[32]
  glycan array binding signal (z-score): -0.027
[33]
  glycan array binding signal (z-score): 2.07
[34]
  glycan array binding signal (z-score): 0.896
[35]
  glycan array binding signal (z-score): 2.02
[36]
  glycan array binding signal (z-score): 0.381
[37]
  glycan array binding signal (z-score): -1.06
[38]
  glycan array binding signal (z-score): 0.592
[39]
  glycan array binding signal (z-score): -0.624
